Experimental data as given in the supplement of paper PMC3616981.

Compound: CC(C)c1cccc(C(C)C)c1N1C(=O)c2ccc(O)cc2C1=O
Test: reporter fold induction vs vehicle; higher = higher reporter activity
Method: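 Attagene multiplexed transcription-factor reporter assay (48 cis response elements and 25 trans nuclear-receptor constructs) treated with 5HPP-33 at 8 concentrations (0.091–200 µM). The response is fold induction of reporter activity relative to vehicle control. Cell line and time not stated in the paper; tested in ToxCast Phase II for this study.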

Target	reporter fold induction (0.091 µM)	reporter fold induction (0.274 µM)	reporter fold induction (0.823 µM)	reporter fold induction (2.469 µM)	reporter fold induction (7.407 µM)	reporter fold induction (22.22 µM)	reporter fold induction (66.67 µM)	reporter fold induction (200 µM)
FoxA2_CIS	1.02	0.959	1.04	0.939	1.05	0.978	1.28	1.32
VDRE_CIS	1.07	1.09	0.969	0.979	1.62	1.76	2.18	3.25
FXR_TRANS	1.17	1.15	1.19	1.17	1.09	1.46	1.82	1.92
E_Box_CIS	1.04	0.955	1.02	0.967	1.11	0.945	1.06	0.895
C_EBP_CIS	1.02	0.969	1.04	1.04	1.12	0.945	1.31	1.32
